{
  "source": "PubChem BioAssay (NCATS)",
  "note": "Inconclusive results are not listed. A number with no mark means an inactive call. Active and inactive are the calls of the source. Calls come from the whole dose curve; as a rule, active = well fitted curve in the direction sought with a large enough effect; inconclusive = small, poorly fitted or top-dose-only effect, or another doubt; inactive = no such curve, though single readings can be large; an effect the other way counts as inactive or inconclusive. Note: nearly all actives have a fitted effect of over 40% in size.",
  "data": [
    {"target": "Cytochrome P450 3A7 (Homo sapiens) (UniProt P24462)", "sequence (P24462 whole entry, looked up)": "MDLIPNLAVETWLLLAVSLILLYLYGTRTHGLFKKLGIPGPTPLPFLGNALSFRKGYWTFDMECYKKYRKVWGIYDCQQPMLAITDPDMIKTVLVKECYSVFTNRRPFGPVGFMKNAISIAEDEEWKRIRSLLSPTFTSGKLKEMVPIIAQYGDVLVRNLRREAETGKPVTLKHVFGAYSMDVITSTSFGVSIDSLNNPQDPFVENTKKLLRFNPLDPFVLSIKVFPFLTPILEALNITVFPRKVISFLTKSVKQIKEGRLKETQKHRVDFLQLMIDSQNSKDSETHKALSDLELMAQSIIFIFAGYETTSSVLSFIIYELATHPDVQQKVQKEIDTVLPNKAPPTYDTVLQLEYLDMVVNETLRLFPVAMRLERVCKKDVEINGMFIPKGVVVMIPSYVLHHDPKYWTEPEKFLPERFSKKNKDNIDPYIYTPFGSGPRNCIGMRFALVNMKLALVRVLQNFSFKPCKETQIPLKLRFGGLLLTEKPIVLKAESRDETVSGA", "assay": "Cytochrome P450 family 3 subfamily A member 7 (CYP3A7) small molecule antagonists: luciferase biochemical qHTS assay (AID 1963596); note: % is set by controls: 0 for no effect and ±100 for the full control effect", "details": "P450-Glo CYP3A7 enzyme luminescence, 1 h; series mostly up to 57.4 µM; activity change, negative = inhibition: at the top concentration", "in_short": "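Enzyme-substrate mix + cpd (DMSO), 10 min RT; + NADPH regen system, 1 h RT; + luciferin detection reagent, 20 min RT; luminescence read. Proluciferin substrate, P450-Glo format, 1536-well qHTS.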", "units": {"activity change, negative = inhibition": "%"}, "values": [
      {"smiles": "CCNCc1nc2c(N)nc3ccccc3c2n1CC(C)(C)O", "activity change, negative = inhibition": 7.02},
      {"smiles": "CO/N=C(/C(=O)N[C@@H]1C(=O)N2C(C(=O)O)=C(Cn3nnc(C)n3)CS[C@H]12)c1csc(N)n1", "activity change, negative = inhibition": -6},
      {"smiles": "CCN1CCC[C@H]1CNC(=O)c1c(O)c(Cl)cc(Cl)c1OC", "activity change, negative = inhibition": -9.74},
      {"smiles": "Cc1ccc(NC(=O)Nc2cc(C(F)(F)F)ccc2F)cc1Nc1ccc2c(c1)NC(=O)/C2=C\\c1ccc[nH]1", "activity change, negative = inhibition": 0},
      {"smiles": "O=C(NCC(=O)N1CC[C@H](NC2CCC(O)(c3ccc(-c4ncccn4)cn3)CC2)C1)c1cccc(C(F)(F)F)c1", "note": "(stereo partly specified)", "activity change, negative = inhibition": -18.4},
      {"smiles": "Nc1nc(N)c2nc(-c3ccccc3)c(N)nc2n1", "activity change, negative = inhibition": -9.86},
      {"smiles": "CNc1nc(C)nc(N[C@H]2CCC[C@@H](C(=O)NCc3ccc(C#N)cc3C(F)(F)F)C2)n1", "activity change, negative = inhibition": 4.59},
      {"smiles": "COC(=O)N[C@@H](C)CNc1nccc(-c2cn(C(C)C)nc2-c2cc(Cl)cc(NS(C)(=O)=O)c2F)n1", "activity change, negative = inhibition": 18.5},
      {"smiles": "CC(C)N=C(N)/N=C(\\N)Nc1ccc(Cl)cc1", "activity change, negative = inhibition": -17.1},
      {"smiles": "CO[C@@H]1[C@@H](O[C@@H]2O[C@H](C)[C@@H](O[C@H]3C[C@@](C)(O)[C@@H](O)[C@H](C)O3)[C@H](N(C)C)[C@H]2O)[C@@H](CC=O)C[C@@H](C)[C@@H](O[C@@H]2CC[C@H](N(C)C)[C@@H](C)O2)/C=C/C=C/C[C@@H](C)OC(=O)C[C@H]1OC(C)=O", "activity change, negative = inhibition": -12.8},
      {"smiles": "COc1cc2nc(Cl)nc(N)c2cc1OC", "activity change, negative = inhibition": 10.2},
      {"smiles": "CO[C@@]1(NC(=O)Cc2cccs2)C(=O)N2C(C(=O)O)=C(COC(N)=O)CS[C@@H]21", "activity change, negative = inhibition": -15.9},
      {"smiles": "Oc1c(I)cc(Cl)c2cccnc12", "activity change, negative = inhibition": -22.9}
    ]},
    {"tested_on": "not listed separately", "assay": "Viability qHTS for spleen associated tyrosine kinase inhibitor (SYKi) naive MV4-11 cells (AID 1963823); note: potency is the fitted concentration of half-maximal effect", "details": "MV4-11 AML viability, CellTiter-Glo luminescence, 72 h; series mostly up to 45 µM; viability (% of control): at the top concentration", "in_short": "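SYKi-naive MV4-11 AML cells, 500 per well, were exposed to library compounds for 72 hr at 37 C, 5% CO2. Viability was then read by CellTiter-Glo luminescence after 10 min at room temperature.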", "values": [
      {"smiles": "COc1cc(O)c2c(c1)C1=C[C@H](O)[C@@H](O)C[C@]1(C)OC2=O", "viability (% of control)": "78%"},
      {"smiles": "Cc1cc(-c2nc(-c3ccc(OC(F)(F)F)cc3)no2)nn1Cc1ccnc(N2CCN(C3CC3)CC2)c1", "viability (% of control)": "20.4%"},
      {"smiles": "C=CC1C(OC2OC(CO)C(O)C(O)C2O)OC=C2C(=O)N3C(C(=O)O)Cc4c([nH]c5ccccc45)C3CC21", "note": "(stereo unspecified)", "viability (% of control)": "71.7% [at 17.3 µM]"},
      {"smiles": "Cc1nc(Nc2cnn(C3CCNCC3)c2)nc2c1N(C)C(=O)c1cc3ccccc3cc1N2C", "Potency": "3.66 µM (active)"},
      {"smiles": "C=C1C(=O)O[C@@H]2/C=C(\\C)CC/C=C(\\C(=O)O[C@@H]3O[C@H](CO)[C@@H](O)[C@H](O)[C@H]3O)CC[C@@H]12", "viability (% of control)": "65.6% [at 17.3 µM]"},
      {"smiles": "COC(=O)C1=CO[C@@H](O[C@@H]2O[C@H](CO)[C@@H](O)[C@H](O)[C@H]2O)[C@H]2[C@@H]1[C@H](O)C[C@]2(C)O", "viability (% of control)": "67.3% [at 17.3 µM]"},
      {"smiles": "C[C@@H]1C[C@H]2OC(=O)[C@@]3(C)CCC[C@](C)(C23)[C@@]1(O)CCC1=CC(=O)OC1O", "note": "(stereo partly specified)", "viability (% of control)": "92.8%"},
      {"smiles": "C[C@@]12C[C@]3(O)O[C@H](O1)[C@]1(COC(=O)c4ccccc4)[C@H]3C[C@@]12O[C@@H]1O[C@H](COC(=O)c2ccccc2)[C@@H](O)[C@H](O)[C@H]1O", "viability (% of control)": "57.5% [at 17.3 µM]"},
      {"smiles": "CC1(C)CC[C@]2(C(=O)O)[C@H](O)C[C@]3(C)C(=CCC4[C@@]5(C)CC[C@H](O[C@@H]6O[C@H](CO[C@@H]7OC[C@H](O)[C@H](O)[C@H]7O[C@@H]7OC[C@H](O)[C@H](O)[C@H]7O)[C@@H](O)[C@H](O)[C@H]6O)C(C)(C)C5CC[C@]43C)[C@@H]2C1", "note": "(stereo partly specified)", "viability (% of control)": "57.5% [at 9.25 µM]"},
      {"smiles": "CC/C=C/CC1=C(CCCCCCCC(=O)O)CCC1=O", "viability (% of control)": "59.7%"},
      {"smiles": "COc1ccc(C[C@H](N)C(=O)N[C@@H]2[C@H](O)[C@H](n3cnc4c(N(C)C)ncnc43)O[C@@H]2CO)cc1", "Potency": "0.184 µM (active)"},
      {"smiles": "COc1ccc(N2CCN(CCCNC(=O)Cn3c(=O)c4cccn4c4c(C)ccnc43)CC2)cc1", "viability (% of control)": "54.7%"},
      {"smiles": "COC1C(CO)OC(n2cnc3c(=O)[nH]cnc32)C1O", "note": "(stereo unspecified)", "viability (% of control)": "76.2%"},
      {"smiles": "NC(=O)Nc1cc(-c2cccc(F)c2)sc1C(=O)NC1CCCNC1", "note": "(stereo unspecified)", "viability (% of control)": "5.4%"},
      {"smiles": "O=C1C[C@@H](c2ccc(O)cc2)Oc2cc(O)ccc21", "Potency": "11.6 µM (active)"},
      {"smiles": "CCCN(CCC)C(=O)C1=Cc2ccc(-c3ccc(C(=O)N4CCCC4)cc3)cc2N=C(N)C1", "Potency": "8.33 µM (active)"},
      {"smiles": "COc1ccc(/C=C/C(=O)O[C@@H]2[C@@H](O)[C@H](C)O[C@@H](OC3C4C=COC(O[C@@H]5O[C@H](CO)[C@@H](O)[C@H](O)[C@H]5O)C4C4(CO)OC34)[C@@H]2O)cc1OC", "note": "(stereo partly specified)", "viability (% of control)": "91.2% [at 17.3 µM]"},
      {"smiles": "C/C=C/C=C/[C@@H]1O[C@](O)([C@H](CC)C(=O)NC/C=C/C=C(\\C)[C@@H](OC)[C@@H](C)C2OC(/C=C/C=C/C=C(\\C)C(=O)c3c(O)cc[nH]c3=O)[C@H](O)[C@@H]2O)[C@H](O)[C@H](O)C1(C)C", "note": "(stereo partly specified)", "viability (% of control)": "89% [at 17.3 µM]"}
    ]}
  ]
}
